# Hit rate of the full screen: of about 48,000 compounds, about 13,000 (27%) showed an effect of 50% or more. The list shows a part of the results.
# System: Wolbachia pipientis
# Assay: Anti-Wolbachia Cell-Based Screen
# Assay type: functional
# Parameters: scale not given: in the data most compounds retested in dose-response had high values
# Details: 5 µM
row,SMILES,Percent Effect [%]
1,CS(=O)(=O)c1ccc(C(=O)NCc2nc3cc(F)ccc3[nH]2)cc1,97.05
2,CSc1nnc(CC2CCN(C(=O)CCc3cccnc3)CC2)n1C,-9.622
3,CN(C)Cc1nc2c(o1)CN(S(=O)(=O)c1cccs1)C2.O=C(O)C(F)(F)F,113.1
4,Cc1nc(CNC(=O)NC2CCN(c3ncccc3Cl)C2)no1 (stereo not given),-5.791
5,COc1ncccc1CNC(=O)N(Cc1ccccc1F)C1CC1,-13.4
6,Cl.Cl.c1ccc2c(c1)C(NC1CCCC1)CC21CCNCC1 (stereo not given),102.9
7,COc1ccc(-c2cc(=O)n3c(n2)CCCCC3)cc1,99.63
8,Clc1ccccc1C1(c2ccnc(CC3CC3)n2)CCNCC1,5.526
9,COc1cccc(CN2CCC3(CCN(C(=O)C4CC=CC4)CC3)C2)c1.O=C(O)C(F)(F)F,2.015
10,COCc1noc(-c2nn(-c3ccccc3F)c3c2CCC3)n1,-4.596
11,CC(C)N1CCC2(CC1)CN(C)C(=O)C[C@H]2C(F)(F)F,-3.989
12,COc1cccc(CN2CCCC(c3nn(C)c4nccnc34)C2)c1.Cl (stereo not given),110.8
13,COCc1ccc(C(=O)N2CCCN(Cc3ccc(F)cc3)CC2)s1,2.247
14,CO[C@H]1COCCN(C(=O)c2ccc(C#N)cc2)C1,6.544
15,CC(C)(N)c1nc(C(F)F)cc(=O)[nH]1.Cl,0.5685
16,Cc1ccc(NC2COC3(CCN(Cc4ccn(C)n4)CC3)C2)nn1.O=C(O)C(F)(F)F (stereo not given),-6.198
17,COCCNC(=O)[C@H]1C[C@@H]2CCN(Cc3nccs3)C[C@H]2O1.O=C(O)C(F)(F)F,2.995
18,O=C1c2cnc(N3CCOCC3)nc2CN1c1ccc2c(c1)OCO2,-5.261
19,Cc1noc(C)c1CNC(=O)N(C1CC1)C(C)c1ccco1 (stereo not given),-2.539
20,CCN1C[C@H]2CCN(C(=O)c3cc[nH]n3)CC[C@H]2S1(=O)=O,7.026
21,O=C(CCc1nnc2ccccn2c1=O)NCc1cccnc1,121.1
22,Cc1cccc(OC2CN(C(=O)c3cnn(C)c3)C2)c1,-4.108
23,NC(=O)c1nc2c(s1)CCN(C(=O)Nc1ccccc1)CC2,118.3
24,COCCCN1C(=O)CC[C@H]2CN(c3cc(C(N)=O)ccn3)CC[C@H]21,-7.921

row,SMILES,Percent Effect [%]
1,CO[C@@H](C(=O)NC1CCOCC1)c1ccccc1,-10.4
2,CN(C)CCCN(CCC#N)C(=O)Nc1ccc2[nH]ccc2c1,-1.012
3,N#Cc1ncn(CCS(=O)(=O)c2ccc(Cl)cc2)n1,-0.6249
4,Nc1ccnc(N2CCCC(CCc3ccccc3)(C(=O)O)C2)n1 (stereo not given),-8.777
5,Cc1cc(C)c2c(C(=O)N(C)C)cc(-c3cnc(N)nc3)nc2c1,-4.473
6,COCC(=O)NC(Cc1cc(N(C)C)nc(C2CC2)n1)c1ccccc1 (stereo not given),113.9
7,CCS(=O)(=O)N1CCO[C@H]2[C@H](OCC3CCCC3)CC[C@@H]21,-19.91
8,CCc1oc(C(=O)NCCc2cc(O)nc(C)n2)cc1CN1CCCC1,-0.3531
9,c1ccc(-c2nc(CNCCn3cccn3)cs2)cc1,17.11
10,COc1ccc(Oc2ncccc2NC(=O)N2CCOC(C)C2)cc1 (stereo not given),2.088
11,CN([C@@H]1CC[C@@H](N2CCOCC2)[C@@H]1O)S(=O)(=O)c1ccccc1,122.9
12,Cc1ccc(OCC(C)NS(C)(=O)=O)cc1C (stereo not given),1.577
13,Cn1cncc1-c1nnc([C@H]2CCN(Cc3ncc[nH]3)C2)o1,-1.708
14,Fc1cccc(N2CCc3ncnc(C4CC4)c3CC2)c1,8.314
15,NCc1ccnc(Oc2ccc(F)cc2)c1,111.3
16,CN(C)Cc1cnc(C2CCN(C(=O)c3ccccc3F)C2)[nH]1.Cl (stereo not given),151.5
17,Cn1nc(CNC(=O)c2ccc3nsnc3c2)c2c1CCOC2,120.7
18,Cc1nc(CCNC(Cc2ccncc2)C(F)(F)F)cs1 (stereo not given),-2.78
19,c1cncc(OCCCNC2COc3ccccc3C2)c1 (stereo not given),107.3
20,Cc1nc(C)n(CC2CCCN(CCCS(=O)(=O)N(C)C)C2)n1 (stereo not given),-11.1
21,CN1CCCN(C(=O)NCCNc2cnccn2)CC1,104.7
22,O=C(c1cc(COc2ccc3c(c2)OCO3)[nH]n1)N1CCCO1,-2.662
23,CC(C)Oc1ccc(-c2csc(Cn3ccc(=O)[nH]c3=O)n2)cc1,-3.236
24,CC(COc1ccccc1F)NC(=O)N[C@@H]1C=C[C@H](CO)C1 (stereo not given in full),-7.056

row,SMILES,Percent Effect [%]
1,Cc1nc(C2CCCNC2)cc(N(C)CCc2ccccc2)n1 (stereo not given),1.735
2,O=C(CC1CCN(c2ncnc3cccc(F)c23)CC1)N1CCCC1,7.525
3,CC1=C[C@@H](CN2CCC(CO)CC2)[C@H](C(C)C)C[C@H]1Cc1nnc(C)o1,-9.335
4,O=C(NCCO)C1(CC2CC(c3ccc(F)cc3)=NO2)CCOCC1 (stereo not given),103.4
5,Cc1ccc(C(CNCc2ncc[nH]2)N2CCOCC2)s1 (stereo not given),-41.63
6,CCOC(=O)c1sc(NC(=O)CN2C(=O)CCC2=O)c(C#N)c1C,132.7
7,OC1CCN(c2ccccc2NCc2nc(-c3ccoc3)no2)CC1,5.706
8,O=C([C@@H]1C[C@@H]2CCN(C3CCOCC3)C[C@H]2O1)N1CCCC1,111.9
9,CN1CCN(c2cc(N3CCCC3CO)ncn2)Cc2ccccc21 (stereo not given),10.62
10,Cc1nnc2n1CCN(Cc1csc(-c3ccc(F)cc3)n1)C2,-7.701
11,CC(C)CC(C#N)NC(=O)c1ccc(Oc2cccnc2)cc1 (stereo not given),0.407
12,COC1COC2(CCN(C(=O)c3cnc(C)cn3)CC2)C1 (stereo not given),14.55
13,CCCN(C)c1ccc(C(=O)NCc2ccnc(C)n2)cc1,14.15
14,CCc1ccccc1OCCN(C)C(=O)CN1CCCC1,-0.4334
15,CN(C)c1ncc(I)c(C2CCCCN2C)n1 (stereo not given),140.6
16,O=C(CO)N1CCC(CCc2ccnc(Nc3cnccn3)c2)CC1,125.8
17,Cc1c(Br)cccc1C(=O)NC(C)CN1CCCC1=O (stereo not given),-7.738
18,Cc1ccc(CN2CCc3c(C(=O)N(C)C)n[nH]c3C2)o1,-11.98
19,CN(Cc1ccco1)C(=O)C1CSCN1C(=O)c1cccs1 (stereo not given),104.7
20,Cc1cn(CC(=O)NC2CCC(C(=O)O)CC2)c2ccccc12 (stereo not given),-7.822
21,c1ccc(OCCNC2CCN(c3ncccn3)CC2)cc1,-7.109
22,CC(C)c1nc(N2CCC(N3CCSCC3)CC2)c2cnn(C)c2n1,102.9
